Each structure is given as a SMILES string. Unmarked numbers belong to inactive results. The call rests on the fitted dose curve.
On the % scale 0 is the no-effect control and ±100 the full control effect.

The assay in a line: G protein-coupled receptor (GPCR) small molecule agonists, calcium flux assay: HEK293 wild type cell line counter screen (AID 1920065). The conditions noted are these: HEK293 WT calcium flux, fluorescence, agonist mode; series mostly up to 57.6 µM; activation: at the top concentration. In short, it runs like this: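 Non-specific calcium responders were flagged by adding DMSO-dissolved compounds to dye-loaded cells and reading 480/540 nm fluorescence each second for 3 min; ATP served as positive control.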
Turning to `C=Cc1c(C)c2cc3[nH]c(cc4nc(cc5nc(cc1[nH]2)C(C)=C5CCC(=O)O)C(CCC(=O)O)=C4C)c(C)c3C=C`, the “activation” value was -0.055% [at 26.5 µM].

On to `CCCCCCCOC(=O)CCC`, for which the “activation” value is -0.359%.

For the compound `CCCCCCCCC(=O)OCC(C)OC(=O)CCCCCCCC` (stereo not given), the “activation” value is -0.222%.

Take `CCN1/C(=C/C=C/c2sc3ccccc3[n+]2CC)Sc2ccccc21`: the activation is -0.0412% [at 11.8 µM].

With `c1cnc(N2CCN(Cc3ccc4c(c3)OCO4)CC2)nc1`, the “activation” value was -1% [at 26.5 µM].

Regarding `C=C[Si]1(C)O[Si](C)(C=C)O[Si](C)(C=C)O[Si](C)(C=C)O1` (stereo not given), the “activation” value is 0.833%.

Take `CCN(Cc1cccnc1)C(=O)c1cccc(Cl)c1[C@]1(C)C(=O)N(Cc2ccc(OC)cc2OC)c2ccc(Cl)cc21`: the “activation” value was -0.438%.

Regarding `CCCNC(C)(C)COC(=O)c1ccccc1`, the “activation” value was -0.485% [at 26.5 µM].

With `CCCCCCCCCCl`, the “activation” value is -0.321%.

On to `CCCCCC(C)OC(=O)COc1ccc(Cl)c2cccnc12` (stereo not given), for which the “activation” value is -0.0332%.

Regarding `O=C(N[C@H](CO)[C@H](O)c1ccc([N+](=O)[O-])cc1)C(Cl)Cl`, the “activation” value is -2.07%.

With `CC(=O)Nc1ccc(/C=N/NC(N)=S)cc1`, the “activation” value is -1.36% [at 26.5 µM].

In the case of `C=O`, the “activation” value was -0.358%.

Consider `CC(C)(C)C1=CC(=O)C=C(C(C)(C)C)C1=O`, for which the “activation” value was 0.206%.

Turning to `C=CC(=C)CCCC(C)(C)OC(C)=O`, the “activation” value is 0.943%.

`CC/C=C\CCCCCCCCCCOC(C)=O`: the “activation” value was 0.363%.

As for `Oc1ccc(C2(c3ccc(O)cc3)CC3CC2C2CCCC32)cc1` (stereo not given), the “activation” value was -0.363%.

Regarding `O=c1[nH]c(=O)n([C@H]2C[C@H](O)[C@@H](CO)O2)cc1C(F)(F)F`, the “activation” value is -0.0901% [at 26.5 µM].

On to `Cc1cc(O)c2c(O)c3c(O)cccc3cc2c1`, for which the “activation” value was 1.23% [at 26.5 µM].

Consider `Cc1ccc(Br)cc1`, for which the “activation” value is 1.18%.

On to `CC1CCC(CO)CC1` (stereo not given), for which the “activation” value is 1.32%.

As for `C=Cc1ccc(OC(C)=O)cc1`, the “activation” value was 0.0407%.

In the case of `Nc1ccc(/C=C/c2ccc(N)cc2S(=O)(=O)O)c(S(=O)(=O)O)c1`, the activation was -1.11% [at 0.217 µM].

With `Cc1cccc(N(C)C(=S)Oc2ccc3c(c2)C2CCC3C2)c1` (stereo not given), the “activation” value was 1.63% [at 26.5 µM].

For `Cc1c(N)cccc1N`, the “activation” value was 4.12%.

As to `CCC(CC)CO`, the “activation” value was -0.448%.

Consider `Cc1c(N)c(=O)n(-c2ccccc2)n1C`, for which the “activation” value was -0.111% [at 26.5 µM].

For the compound `N/C(=N\N=C\c1ccc(Cl)cc1)N/N=C/c1ccc(Cl)cc1`, the “activation” value was -0.638% [at 26.5 µM].

For the compound `O=C(NN1CCCC1)NS(=O)(=O)c1ccc(Cl)cc1`, the “activation” value was -0.391% [at 26.5 µM].

On to `C=C[Si](OC(C)=O)(OC(C)=O)OC(C)=O`, for which the “activation” value is 4.98%.

With `O=C1C=CC(=O)N1`, the “activation” value is 3.3%.

Regarding `CSc1ccc(Oc2ccc(S(N)(=O)=O)cc2CN(C)C)cc1C`, the “activation” value was -1.13%.

Turning to `CCc1ccc2c(c1)C(=O)c1ccccc1C2=O`, the “activation” value was -1.99%.

On to `Cc1ccccc1S`, for which the “activation” value was 0.764% [at 26.5 µM].

Regarding `OCCOCC#CCOCCO`, the “activation” value was -1.33%.

On to `Cc1ccc(O)c2ncccc12`, for which the “activation” value was -0.264% [at 26.5 µM].

As to `COC(OC)(C(=O)c1ccccc1)c1ccccc1`, the “activation” value is -3.6%.

Turning to `Cc1c(Nc2ncccc2C(=O)O)cccc1C(F)(F)F`, the “activation” value was -1.2% [at 26.5 µM].

Consider `CC1(C)[C@@H](O)CC[C@]2(C)[C@H]3C(=O)C=C4[C@@H]5C[C@@](C)(C(=O)O)CC[C@]5(C)CC[C@@]4(C)[C@]3(C)CC[C@@H]12`, for which the “activation” value is -1.28%.

Consider `CCCCCCCCS(=O)(=O)O`, for which the “activation” value is -0.0879%.

These data come from PubChem BioAssay (Tox21).
